Measured values taken from PubChem BioAssay (NCI).
Compounds without any hit were thinned out: in the full panel of roughly 79,000, 15% have a hit. Activity calls are given as the source filed them. Cut-off read from the data, not from the text of the source: active = growth inhibition above about 70%; inactive = the rest.

Key:
[1] = NCI Yeast Anticancer Drug Screen. Data for the rad50 strain (AID 155);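 note: 0% = growth of vehicle-only cultures of the same strain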; conditions: S. cerevisiae rad50 strain growth inhibition, stronger effect = higher value
How it was run: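 Growth of the mutant yeast was measured after compound exposure and referenced to vehicle-treated cultures.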

[2] = NCI Yeast Anticancer Drug Screen. Data for the mec2-1 strain (AID 157); conditions: S. cerevisiae mec2-1 strain, stronger effect = higher value
How it was run: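 Growth inhibition is read against vehicle-treated controls after compound exposure of the mec2-1 yeast strain, which is defective in DNA damage repair or cell cycle control.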

[3] = NCI Yeast Anticancer Drug Screen. Data for the sgs1 mgt1 strain (AID 161);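 note: 0% = growth of cultures given vehicle only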; conditions: S. cerevisiae sgs1 mgt1 strain, stronger effect = higher value
How it was run: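 Growth of a repair-deficient yeast mutant was monitored after compound treatment and expressed as inhibition relative to vehicle-treated cultures.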

[4] = NCI Yeast Anticancer Drug Screen. Data for the cln2 rad14 strain (AID 165);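 note: 0% = growth equal to vehicle treated cultures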; conditions: S. cerevisiae cln2 rad14 strain, stronger effect = higher value
How it was run: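 Growth inhibition, relative to vehicle-treated controls, is the read-out. The test organism is a yeast strain with defined genetic alterations, cln2 rad14.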

[5] = NCI Yeast Anticancer Drug Screen. Data for the bub3 strain (AID 167); conditions: S. cerevisiae bub3 mutant strain, stronger effect = higher value
How it was run: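 Whole-cell yeast assay. The mutant strain was incubated with compounds, and growth inhibition was determined by comparison with vehicle-treated cells.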

[6] = NCI Yeast Anticancer Drug Screen. Data for the mlh1 rad18 strain (AID 175); conditions: S. cerevisiae mlh1 rad18 strain growth inhibition, stronger effect = higher value
How it was run: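 Cells of a genetically altered yeast strain, deficient in DNA damage repair, were treated with compound. Their growth was then compared with that of vehicle-treated cultures to give inhibition.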

[7] = at 5.0 µM (retest, dose inferred, filed as 0.5)
[8] = at 50.0 µM (retest, dose inferred, filed as 5.0)

Measured: growth inhibition

CC(=O)Oc1c(Br)ccc2cc(C(Br)Br)c(C(=O)c3ccccc3)nc12
inactive: [1]; [7] 55% | [1]; [8] 55% | [2]; [7] 38% | [2]; [8] 38% | [3]; [7] 51% | [3]; [8] 51% | [4]; [7] 30% | [4]; [8] 30% | [5]; [7] 25% | [5]; [8] 25% | [6]; [7] 53% | [6]; [8] 53%
active: [1]; at 50.0 µM 83.6% | [2]; at 50.0 µM 87.5% | [3]; at 50.0 µM 87.5% | [4]; at 50.0 µM 82.9% | [5]; at 50.0 µM 83.9% | [6]; at 50.0 µM 81.4%

CC/C(=C(/CC)c1ccc([O-])cc1)c1ccc([O-])cc1.CC/C(=C(\CC)c1ccc([O-])cc1)c1ccc([O-])cc1.O=C([CH-]C(=O)c1ccccc1)c1ccccc1.O=C([CH-]C(=O)c1ccccc1)c1ccccc1.O=C([CH-]C(=O)c1ccccc1)c1ccccc1.O=C([CH-]C(=O)c1ccccc1)c1ccccc1.[Ti+4].[Ti+4]
inactive: [5]; at 50.0 µM 60.9%
active: [1]; [7] 84% | [1]; [8] 96% | [1]; at 50.0 µM 77.3% | [2]; [7] 97% | [2]; [8] 97% | [2]; at 50.0 µM 84% | [3]; [7] 97% | [3]; [8] 96% | [3]; at 50.0 µM 84.4% | [4]; [7] 94% | [4]; [8] 96% | [4]; at 50.0 µM 80% | [5]; [7] 98% | [5]; [8] 88% | [6]; [7] 94% | [6]; [8] 93% | [6]; at 50.0 µM 80%

CC1NS(=O)(=O)N(C)C1=O (configuration not stated)
inactive: [1]; [7] 3% | [1]; [8] -5% | [1]; at 50.0 µM 3.05% | [2]; [7] 6% | [2]; [8] 3% | [2]; at 50.0 µM 15.6% | [3]; [7] 5% | [3]; [8] 3% | [3]; at 50.0 µM -2.2% | [4]; [7] 0% | [4]; [8] -13% | [4]; at 50.0 µM 36.7% | [5]; [7] 6% | [5]; [8] 16% | [5]; at 50.0 µM 8.55% | [6]; [7] 2% | [6]; [8] -9% | [6]; at 50.0 µM -1.05%

OC(C1CCCC1=N/N=C1/CCCC1C(O)(C(F)(F)Cl)C(F)(F)Cl)(C(F)(F)Cl)C(F)(F)Cl (configuration not stated)
inactive: [1]; [7] -2% | [1]; [8] 22% | [2]; [7] -2% | [2]; [8] 25% | [3]; [7] -4% | [3]; [8] 7% | [4]; [7] 1% | [4]; [8] 26% | [5]; [7] 0% | [5]; [8] 11% | [6]; [7] -3% | [6]; [8] 33%
active: [1]; at 50.0 µM 86.3% | [2]; at 50.0 µM 89.3% | [3]; at 50.0 µM 90.9% | [4]; at 50.0 µM 88.8% | [5]; at 50.0 µM 91.8% | [6]; at 50.0 µM 92%

Cc1ccc(Cl)cc1NN
active: [1]; [8] 95% | [1]; at 50.0 µM 96.5% | [2]; [8] 97% | [2]; at 50.0 µM 99.2% | [3]; [8] 89% | [4]; [8] 94% | [4]; at 50.0 µM 97.6% | [5]; [8] 97% | [5]; at 50.0 µM 96.9% | [6]; [8] 96%
inactive: [1]; [7] -1% | [2]; [7] 5% | [3]; [7] 2% | [3]; at 50.0 µM 48.6% | [4]; [7] -1% | [5]; [7] -2% | [6]; [7] 5% | [6]; at 50.0 µM 47.6%

COc1cccc2c1C(=O)c1c(O)c3c(c(O)c1C2=O)C[C@@](O)(C(O)CO)C[C@@H]3OC1CC(N(Cc2ccccc2)Cc2ccccc2)C(O)C(C)O1 (some centres not stated)
active: [1]; [8] 98% | [1]; at 50.0 µM 86.8% | [2]; [8] 98% | [2]; at 50.0 µM 85.8% | [3]; [8] 98% | [4]; [8] 97% | [5]; [8] 98% | [6]; [8] 97% | [6]; at 50.0 µM 84%
inactive: [1]; [7] 45% | [2]; [7] 13% | [3]; [7] 29% | [3]; at 50.0 µM 65.6% | [4]; [7] 18% | [4]; at 50.0 µM 45.1% | [5]; [7] 20% | [5]; at 50.0 µM 62% | [6]; [7] 50%

Nc1nnc(Cc2ccc(Br)cc2)o1
inactive: [1]; [7] -8% | [1]; [8] 0% | [1]; at 50.0 µM 21.3% | [2]; [7] 1% | [2]; [8] -6% | [2]; at 50.0 µM 13.9% | [3]; [7] -3% | [3]; [8] 12% | [3]; at 50.0 µM 24.3% | [4]; [7] 10% | [4]; [8] -2% | [5]; [7] 4% | [5]; [8] 6% | [5]; at 50.0 µM -13.8% | [6]; [7] -12% | [6]; [8] 4% | [6]; at 50.0 µM 58.3%
active: [4]; at 50.0 µM 71.5%

O=C(Oc1c([N+](=O)[O-])cc(-c2ccc([N+](=O)[O-])cc2)cc1[N+](=O)[O-])c1ccccc1
active: [1]; at 50.0 µM 74.7% | [2]; [7] 86% | [2]; [8] 89% | [2]; at 50.0 µM 78.1% | [3]; [7] 80% | [3]; [8] 87% | [3]; at 50.0 µM 82.5% | [4]; [8] 76% | [4]; at 50.0 µM 79.3% | [5]; [8] 74% | [5]; at 50.0 µM 74.3% | [6]; [7] 82% | [6]; [8] 83% | [6]; at 50.0 µM 82.7%
inactive: [1]; [7] 32% | [1]; [8] 56% | [4]; [7] 34% | [5]; [7] 49%

COc1ccccc1NC(=O)c1ccccc1F
inactive: [1]; [7] -154% | [1]; [8] 41% | [1]; at 50.0 µM -2.5% | [2]; [7] -47% | [2]; [8] -41% | [2]; at 50.0 µM 10.7% | [3]; [7] -61% | [3]; [8] -17% | [3]; at 50.0 µM 0.2% | [4]; [7] -60% | [4]; [8] -72% | [4]; at 50.0 µM 4.65% | [5]; [7] -70% | [5]; [8] 9% | [5]; at 50.0 µM -3.5% | [6]; [7] -147% | [6]; [8] -43% | [6]; at 50.0 µM -9.6%
